Experimental data reported in PubChem BioAssay AID588795 (National Center for Advancing Translational Sciences (NCATS), 2011).
Hit rate of the full screen: of about 390,000 compounds, about 1,400 (0.36%) were called active. Not shown: some 2% with an inconclusive outcome. The sample as a whole holds a higher share of actives than the screen did. Values without a mark were called inactive. The call rests on the fitted dose curve; in most records, active means well fitted inhibition curve with a large enough effect; inconclusive means small, poorly fitted or top-dose-only effect; inactive means no such curve, though single readings can be large or run the other way.

These molecules were tested against Flap endonuclease 1 (Homo sapiens) (UniProt P39748) (assay: qHTS Assay for the Inhibitors of Human Flap endonuclease 1 (FEN1).). Conditions: Recombinant FEN1 flap cleavage, fluorescence, 15 min; series mostly up to 114 µM; activity change, negative = inhibition: at the top concentration.
Sequence of Flap endonuclease 1 (Homo sapiens) (P39748 whole entry, looked up, the tested form may be a part): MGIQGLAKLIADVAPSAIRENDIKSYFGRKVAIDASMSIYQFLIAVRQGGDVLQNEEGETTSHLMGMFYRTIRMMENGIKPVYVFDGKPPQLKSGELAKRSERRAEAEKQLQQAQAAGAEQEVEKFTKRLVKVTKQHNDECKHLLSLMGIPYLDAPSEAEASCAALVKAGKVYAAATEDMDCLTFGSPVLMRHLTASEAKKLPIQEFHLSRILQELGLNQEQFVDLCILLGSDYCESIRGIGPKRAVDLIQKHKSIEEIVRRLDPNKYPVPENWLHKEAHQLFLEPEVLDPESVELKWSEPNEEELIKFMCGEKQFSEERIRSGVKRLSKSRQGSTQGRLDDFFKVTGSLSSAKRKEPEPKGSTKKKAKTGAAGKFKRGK
Text: The major human flap endonuclease FEN1 is an efficient structure-specific enzyme that recognizes and cleaves a 5'-unannealed DNA flap. It belongs to the RAD2 family nucleases, which are involved in DNA metabolism and are highly conserved in prokaryotes and eukaryotes. FEN1 is a key enzyme in DNA replication, repair and maintenance of genomic stability. 5'-flap removal by FEN1 is critical for Okazaki fragment processing during lagging strand DNA synthesis, long-patch base excision repair (LP BER), and regulating or facilitating recombination events. […] Deletion of the yeast FEN1 gene, i.e. rad27, results in an increased frequency of short DNA (3-32 bp) repeats, micro- and mini-satellite formation, trinucleotide repeat expansion, spontaneous recombination events, and a severe growth defect in association with cell cycle arrest in late S/G2 phase. […] Cells from fen1-/- blastocysts show increased apoptotic cell death after ionizing radiation treatment, and chicken cells lacking the fen1 gene are hypersensitive to DNA alkylating agents, e.g. methylmethane sulfonate (MMS) and N-methyl-N'-nitro-N-nitrosoguanidine (MNNG), as well as hydrogen peroxide.
NIH Chemical Genomics Center [NCGC]
NIH Molecular Libraries Probe Centers Network [MLPCN]
Assay Submitter (PI): David Wilson, National Institute of Aging
Three uL of reagents (buffer in column 3 and 4 as negative control and 10 nM FEN1 in columns 1, 2, and 5-48) were dispensed into 1,536-well black solid-bottomed plate. Compounds (23 nL) were transferred via Kalypsys pin tool equipped with 1536-pin array (10 nL slotted pins, V&P Scientific, San Diego, CA). The plates were then incubated for 15 min at room temperature, and 1 uL substrate (50 nM final concentration) were added to start the reaction read twice at 0 min read and 15 min on ViewLux reader. Throughout the screen, reagent bottle and all liquid lines were chilled and made light-tight to minimize reagent degradation. All screening operations were performed on a fully integrated robotic system (Kalypsys, San Diego, CA) containing one RX-130 and two RX-90 anthropomorphic robotic arms (Staubli, Duncan, SC). Library plates were screened starting from the lowest and proceeding to the highest concentration, and a "double-dipping" step of the highest concentration was required to access higher concentrations of compounds. Vehicle-only plates, with DMSO being pin-transferred to the entire column 5-48 compound area, were inserted uniformly at the beginning and the end of each library in order to monitor for and record any shifts in the background, which can be affected by reagent dispensers or loss in enzyme activity overtime. Screening data was corrected, normalized, and concentration-effect relationships were derived by using publicly-available curve fitting algorithms developed in-house (http://ncgc.nih.gov/pub/openhts). A four parameter Hill equation was fitted to the concentration-response data by minimizing the residual error between the modeled and observed responses.
Further: nearly all actives have a fitted effect of over 65% in size.
On the % scale 0 is the no-effect control and ±100 the full control effect; potency means the concentration at half of the fitted maximal effect.

| Compound | Potency | activity change, negative = inhibition |
| --- | --- | --- |
| O=C(c1ccccc1[N+](=O)[O-])N1CCC2(CC1)OCCO2 |  | -1.26% |
| CC1C(=O)OC2CCN3CC=C(COC(=O)C(C)(O)C1(C)O)C23 (stereo not given) |  | 18.1% |
| CCC(=O)OC(Cc1ccccc1)(c1ccccc1)C(C)CN(C)C (stereo not given) |  | -8.26% |
| COC1C(O)C(C)OC(OC2CCC3(C=O)C(CCC4C3CCC3(C)C(C5=CC(=O)OC5)CCC43O)C2)C1O (stereo not given) |  | 0.394% |
| N#Cc1c(Cl)c(Cl)c(Cl)c(C#N)c1Cl |  | -1.6% |
| c1ccc2c(c1)[I+]c1ccccc1-2 | 50.1 µM (active) |  |
| O=C(O)c1cc[c]([Sb](=[O])([OH])[OH])cc1[N+](=O)[O-] | 1.41 µM (active) |  |
| CC12CCC(O)CC1CCC1C2CCC2(C)C(C(=O)CC(O)C(F)(F)F)CCC12 (stereo not given) |  | -6.23% |
| CCOC(=O)CC(SP1(=S)OCC2(CCCCO2)C(C2CCCCO2)O1)C(=O)OCC (stereo not given) |  | -27.9% |
| COc1ccc2c(c1)NP(=S)(c1ccccc1)N2 (stereo not given) |  | -3.42% |
| COc1cccc(N2C(=O)NC(=O)/C(=C\c3ccc([N+](=O)[O-])s3)C2=O)c1 | 39.8 µM (active) |  |
| C[C@]12CCC3C(CC[C@H]4[C@H](O)[C@H](O)CC[C@]34C)C1CCC2=O (stereo not given in full) |  | -5.27% |
| Cc1cc(C)c2c(c1)NP(=S)(c1ccccc1)N2 (stereo not given) |  | 4.1% |
| CCC(C)(O)C(=O)OC1C(=O)OC2CC3C(C)=CC(=O)C(O)C3(C)C3C4(O)OCC23C1C(C)C4O (stereo not given) |  | 2.84% |
| O=P1(Oc2ccccc2)CC(O)C(O)C(COCc2ccccc2)O1 (stereo not given) |  | -2.48% |
| COc1ccc(CN2C(=O)NC(=O)/C(=C\c3ccc(OC)c(OC)c3OC)C2=O)cc1 |  | -6.59% |
| CO[C@H]1[C@@H](O)[C@@H](C)O[C@H](O[C@H]2[C@H](Oc3cccc4c(O)c5c(=O)oc6ccc(C)c7c(=O)oc(c34)c5c67)O[C@H](C)[C@H](O)[C@@H]2O)[C@@H]1O | 10 µM (active) |  |
| COc1cc([C@@H]2c3cc4c(cc3[C@H](OC(C)=O)[C@H]3COC(=O)[C@H]23)OCO4)cc(OC)c1OC |  | 0.697% |
| O=C(O)/C=C/c1ccc2c(c1)OCO2 |  | 39.2% |
| CC(=O)OC1C2(CC3N4C(=O)C5(CO)SSC4(CC31O)C(=O)N5C)OC(C)C(C)(C)C2=O (stereo not given) |  | 0.834% |
